# Measured values from PubChem BioAssay (NCI).
# “And” between values parts separate entries of the source, which are not always exact repeats. Identical values can stand only once. This is part of a sample that, as a whole, favours compounds with a hit. Of some 83,000 tested, about 20% had one in any assay.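 Testing used 96-well plates and a 48-hour single-concentration exposure. Example: -40 means 40% of the starting cells died.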 Where a structure was tested more than once in an assay, its records may differ in their call. The source made the active and inactive calls. How the source made its calls: active means growth percent below 10; inactive means the rest.
# What was measured:
# Assay in all cases: NCI-60 one-dose screen, 48 h (100 = growth as untreated, 0 = no growth, -100 = all killed)
# [1] = test system: HCT-15 colon
# [2] = test system: HT29 colon
# [3] = test system: SNB-19 CNS
# [4] = test system: PC-3 prostate
# [5] = test system: SK-MEL-5 melanoma
# [6] = test system: UACC-62 melanoma
# [7] = test system: LOX IMVI melanoma
# [8] = test system: SK-MEL-28 melanoma
# [9] = test system: SNB-75 CNS; details: 10 µM unless noted
# [10] = test system: U251 CNS; details: 10 µM unless noted
structure (smiles),measurement,setting,value
O=C(O)c1sccc1O,growth,[1]; 10 µM,81% (inactive)
same,growth,[1]; 100 µM,31.5% (inactive)
same,growth,[2]; 10 µM,105% (inactive)
same,growth,[2]; 100 µM,30.2% (inactive)
same,growth,[3]; 10 µM,82.1% (inactive)
same,growth,[3]; 100 µM,34.8% (inactive)
same,growth,[4]; 10 µM,49.3% (inactive)
same,growth,[4]; 100 µM,23% (inactive)
same,growth,[5]; 10 µM,78.6% (inactive)
same,growth,[5]; 100 µM,7.35% (active)
same,growth,[6]; 10 µM,56.5% (inactive)
same,growth,[6]; 100 µM,0.233% (active)
same,growth,[7]; 10 µM,80.3% (inactive)
same,growth,[7]; 100 µM,2.04% (active)
same,growth,[8]; 10 µM,101% (inactive)
same,growth,[8]; 100 µM,28.3% (inactive)
CC1=C(/C=C/C(C)=C/C=C/C(C)=C/C=N/NC(=S)NC(=S)N/N=C/C=C(C)/C=C/C=C(C)/C=C/C2=C(C)CCCC2(C)C)C(C)(C)CCC1,growth,[1]; 10 µM unless noted,26.5% (inactive) and -6.65% (active)
same,growth,[2]; 10 µM unless noted,-0.991% (active) and -29.3% (active)
same,growth,[9],-4.78% (active) and -40% (active)
same,growth,[3]; 10 µM unless noted,36.2% (inactive) and 16.3% (inactive)
same,growth,[10],-61.8% (active) and -94.4% (active)
same,growth,[4]; 10 µM unless noted,-1.77% (active) and -12.4% (active)
same,growth,[5]; 10 µM unless noted,-63% (active) and -96.5% (active)
same,growth,[6]; 10 µM unless noted,-60% (active) and -75.5% (active)
same,growth,[7]; 10 µM unless noted,-100% (active) and -93.6% (active)
same,growth,[8]; 10 µM unless noted,-24.4% (active) and -57.5% (active)
O=C(c1ccc(Cl)cc1)C(NCCO)c1ccc(Cl)cc1 (stereo unspecified),growth,[1]; 10 µM unless noted,99.7% (inactive) and 99% (inactive)
same,growth,[2]; 10 µM unless noted,109% (inactive) and 92.2% (inactive)
same,growth,[9],90.1% (inactive) and 81.8% (inactive)
same,growth,[3]; 10 µM unless noted,101% (inactive) and 97.6% (inactive)
same,growth,[10],95.9% (inactive) and 102% (inactive)
same,growth,[4]; 10 µM unless noted,81.9% (inactive) and 84.4% (inactive)
same,growth,[5]; 10 µM unless noted,91.9% (inactive) and 105% (inactive)
same,growth,[6]; 10 µM unless noted,85.3% (inactive) and 79.9% (inactive)
same,growth,[7]; 10 µM unless noted,94.8% (inactive) and 96.1% (inactive)
same,growth,[8]; 10 µM unless noted,111% (inactive) and 105% (inactive)
CCc1c(CC(=O)O)c2cc(C)ccc2n1Cc1ccc(Cl)cc1,growth,[1]; 10 µM unless noted,99.2% (inactive) and 98.3% (inactive)
same,growth,[2]; 10 µM unless noted,109% (inactive) and 117% (inactive)
same,growth,[9],84.1% (inactive) and 93.7% (inactive)
same,growth,[3]; 10 µM unless noted,102% (inactive) and 90.6% (inactive)
same,growth,[10],107% (inactive) and 93.7% (inactive)
same,growth,[4]; 10 µM unless noted,95% (inactive)
same,growth,[5]; 10 µM unless noted,93.8% (inactive) and 97.2% (inactive)
same,growth,[6]; 10 µM unless noted,84.9% (inactive) and 83.8% (inactive)
same,growth,[7]; 10 µM unless noted,103% (inactive) and 101% (inactive)
same,growth,[8]; 10 µM unless noted,129% (inactive) and 125% (inactive)
Cn1cnc([N+](=O)[O-])c1Sc1ncnc2nc[nH]c12,growth,[1]; 10 µM unless noted,83.6% (inactive) and 95.5% (inactive)
same,growth,[2]; 10 µM unless noted,59.4% (inactive) and 73.2% (inactive)
same,growth,[9],39.2% (inactive) and 58% (inactive)
same,growth,[3]; 10 µM unless noted,96.8% (inactive) and 110% (inactive)
same,growth,[10],78.6% (inactive) and 93.7% (inactive)
same,growth,[4]; 10 µM unless noted,76.6% (inactive) and 91.5% (inactive)
same,growth,[5]; 10 µM unless noted,77.9% (inactive)
same,growth,[6]; 10 µM unless noted,20.2% (inactive) and 35.8% (inactive)
same,growth,[7]; 10 µM unless noted,22.4% (inactive) and 22.5% (inactive)
same,growth,[8]; 10 µM unless noted,105% (inactive) and 116% (inactive)
CCCCCCCCCCCCCCCCOc1ccc(C)cc1,growth,[1]; 10 µM unless noted,108% (inactive)
same,growth,[2]; 10 µM unless noted,106% (inactive)
same,growth,[9],104% (inactive)
same,growth,[3]; 10 µM unless noted,109% (inactive)
same,growth,[10],101% (inactive)
same,growth,[4]; 10 µM unless noted,102% (inactive)
same,growth,[5]; 10 µM unless noted,108% (inactive)
same,growth,[6]; 10 µM unless noted,105% (inactive)
same,growth,[7]; 10 µM unless noted,87.3% (inactive)
same,growth,[8]; 10 µM unless noted,111% (inactive)
CCCCOc1cc(C(=O)NCCN(CC)CC)c2ccccc2n1,growth,[1]; 10 µM unless noted,96.5% (inactive) and 100% (inactive)
same,growth,[2]; 10 µM unless noted,57.7% (inactive) and 92.4% (inactive)
same,growth,[9],75.2% (inactive) and 88.9% (inactive)
same,growth,[3]; 10 µM unless noted,90.1% (inactive) and 91.9% (inactive)
same,growth,[10],83.4% (inactive) and 92.2% (inactive)
same,growth,[4]; 10 µM unless noted,73.9% (inactive) and 96% (inactive)
same,growth,[5]; 10 µM unless noted,86.4% (inactive) and 94.5% (inactive)
same,growth,[6]; 10 µM unless noted,95.6% (inactive) and 90.1% (inactive)
same,growth,[7]; 10 µM unless noted,88.4% (inactive) and 110% (inactive)
same,growth,[8]; 10 µM unless noted,102% (inactive) and 104% (inactive)
O=[N+]([O-])c1ccc(N/N=C\c2cc(Br)ccc2O)nc1,growth,[1]; 10 µM unless noted,21.6% (inactive) and 31.2% (inactive)
same,growth,[2]; 10 µM unless noted,27.8% (inactive)
same,growth,[9],38.3% (inactive) and 47.7% (inactive)
same,growth,[3]; 10 µM unless noted,29.2% (inactive) and 28.4% (inactive)
same,growth,[10],16.6% (inactive) and 5.3% (active)
same,growth,[4]; 10 µM unless noted,25.8% (inactive)
same,growth,[5]; 10 µM unless noted,-3.76% (active) and -35.9% (active)
same,growth,[6]; 10 µM unless noted,1.29% (active) and -17.2% (active)
same,growth,[7]; 10 µM unless noted,10.5% (inactive) and -18.4% (active)
same,growth,[8]; 10 µM unless noted,37.9% (inactive) and 34.1% (inactive)
